The sequences below were run against GALNT12 (assay: pooled miR-30 sensor sort-seq; sequence = guide strand). Settings: shRNA.

Row | Sequence | sensor-assay potency score (higher = more potent)
1 | TAGTCCTTTGTTCTGGAGCATC | -1.37
2 | TATAGTCAAAGCAGTAGTCTGT | 0.11
3 | TCGATCACATCAATCACCGGGC | -0.0357
4 | TTCTTCTCTTTGCACAGCGGGT | -1.37
5 | TTTCTTCTCTTTGCACAGCGGG | -0.991
6 | TCTTCTAGCAGGATATCCGGGG | -0.323
7 | TATCACTGTAGTCATCTACAAG | -1.3
8 | TTACACTGGAGCTTGTCCCGGA | 0.473
9 | TGAACTTCTGATTCTCTGGGGC | 0.682
10 | TTACTCACAGCAAACAGCCCAC | -0.133
11 | TTCAGCTGCACGAACACTGTTG | -0.106
12 | TTCTTCTAGCAGGATATCCGGG | -0.589

What follows are sequences tested against GALNT14 in the same assay as above. Settings: shRNA.

Row | Sequence | sensor-assay potency score (higher = more potent)
13 | TCATCTCTCAATGTAGTCCTGG | 0.0167
14 | TCTTTTGGAAACAACCTCCATT | -0.288
15 | TTGGAAACAACCTCCATTCTTC | 0.406
16 | TTGACGACGATTTCCTTGCCGT | -0.222
17 | TTCTTTTGGAAACAACCTCCAT | -0.965
18 | ATTGCTGTCGGTCATCTCCATT | -1.29
19 | TATGATAGGAGTCCTGATGGGC | -0.477
20 | TTGGTGTTCTTTATATACGTGT | -0.309
21 | TTGTCGATCACGAAGAGCCCTC | -0.543
22 | TTTTGGTCCATTGCTGTCGGTC | -1.13
23 | TTCCAGTCTGTTCTGGTCCAGG | -1.18
24 | AACAGCAGCACCGTGATCCAGA | -0.665

Each sequence was assayed against GALNT7 in the same assay as above. Settings: shRNA.

Row | Sequence | sensor-assay potency score (higher = more potent)
25 | TAACTTTTGATCCATCAGCTCC | -0.72
26 | TAATCATAACTTTTGATCCATC | -1.43
27 | TTCGTGCTTGAATTAAACCTTC | -0.485
28 | ATTGACATCTCTGTCTTCCCTC | 0.3
29 | TAGACTCTAAGTCCACTTCTAC | -0.661
30 | TTCATTGATTCTGAAAAGCTGA | -0.364
31 | TTGACATCTCTGTCTTCCCTCA | -0.191
32 | TTATTCTTCTAATAGACTCTAA | -0.0226
33 | TTAAATTTTAAAAACGTGCAGA | -0.271
34 | TTCTTTATTACTGAAATCGTCA | -0.232
35 | TTTAATTACACTGTGGACTGTT | 0.94

These sequences were tested against GALNT9 in the same assay as above. Settings: shRNA.

Row | Sequence | sensor-assay potency score (higher = more potent)
36 | TTGTTGTAGGGCTTCCTGGTGC | 0.157
37 | TTCGACATGGGGATGTTCCAGG | -0.845
38 | TTACCAGACCACAAGGAGCTGC | -0.143

Reference: the OligoGym collection
